Here are results for 25 molecules from PubChem BioAssay (Tox21).

Results filed as inconclusive are left out. Activity calls are given as the source filed them. Unless noted, calls come from the whole dose curve.

Assay [1] concerns the target Androgen receptor (Homo sapiens) (UniProt P10275). The experiment in a line: qHTS assay to identify small molecule agonists of the androgen receptor (AR) signaling pathway in the presence of an antagonist (AID 1259381). Note: nearly all actives have a fitted effect of over 15% in size. The method, boiled down: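 Using human MDA-kb2 cells with an MMTV promoter–luciferase construct (AR and GR response elements), agonist activity is scored under 3.0uM nilutamide (final) co-treatment; 16hr incubation, 37C, luminescence readout via ONE-Glo.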
In general terms: In qHTS, concentration-response curves come from the screen itself.

Assay [2] deals with Estrogen receptor (Homo sapiens) (UniProt P03372). The experiment in a line: qHTS assay to identify small molecule agonists of the estrogen receptor alpha (ER-alpha) signaling pathway in the presence of an antagonist (AID 1259383). Note: top concentration of the series differs between compounds; nearly all actives have a fitted effect of over 15% in size. The method, boiled down: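 Using VM7Luc4E2 cells seeded 24hr before treatment, antagonist ICI-182,780 (10.0nM final) was added, followed by compounds at 15 concentrations. Plates incubated 22hr; ONE-Glo luminescence quantified reporter activity.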

A short description of assay [3]: qHTS assay to identify small molecule agonists or antagonists of the thyroid stimulating hormone receptor (TSHR) signaling pathway - wild type cell line counter screen (AID 1259384). The gist of the method: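 Wild-type Hek293 cells, 800/well, 18 h at 37C, then compound with Ro20-1724 for 30 min RT. cAMP by HTRF (cAMP-d2/anti-cAMP cryptate), 1 h RT, fluorescence read. 15 concentrations, triplicates.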

Assay [4] concerns the target Thyrotropin receptor (Homo sapiens) (UniProt P16473). The experiment in a line: qHTS assay to identify small molecule antagonists of the thyroid stimulating hormone receptor (TSHR) signaling pathway (AID 1259385). Note: nearly all actives have a fitted effect of over 20% in size. The method, boiled down:
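TSHR-HEK293 cells (800/well) plated 18 h, then compounds with Ro20-1724 and TSH at 1.5 ng/mL final, 30 min at room temperature. cAMP quantified by HTRF (cAMP-d2/anti-cAMP-cryptate, 1 h); 15 concentrations in triplicate.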

Assay [5] can be described thus: qHTS assay to identify small molecule agonists of the estrogen receptor alpha (ER-alpha) signaling pathway in the presence of an antagonist - cell viability counter screen (AID 1259386; active = well fitted curve in the direction sought with a large enough effect in the repeat runs; an effect the other way counts as inactive or inconclusive;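 note: cells exposed to compounds for 22 h at 37 °C before the viability read; nearly all actives have a fitted effect of over 30% in size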; note: potency is the fitted concentration of half-maximal effect). The gist of the method: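 ICI-182,780 at 10.0nM final accompanies the compound titration (15 concentrations, 22hr, 37C) on VM7Luc4E2 cells. The CellTiter-Fluor fluorescence readout runs in the same wells as the luciferase assay.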

Assay [6] has as its target Progesterone receptor (Homo sapiens) (UniProt P06401). The experiment in a line: qHTS assay to identify small molecule agonists of the progesterone receptor (PR) signaling pathway (AID 1346784). Note: nearly all actives have a fitted effect of over 30% in size. The method, boiled down: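 Agonist qHTS: compounds pinned onto 3,000 PR-UAS-bla HEK 293T cells per well in charcoal-stripped serum medium, 16hr at 37C, then beta-lactamase activity measured by LiveBLAzer FRET fluorescence after 2 hours at room temperature.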

For assay [7] the target is unchanged. Description: qHTS assay to identify small molecule antagonists of the progesterone receptor (PR) signaling pathway (AID 1346795; active = well fitted inhibition curve with a large enough effect in the signal ratio in the repeat runs, not every such curve was filed as active; the % refers to the signal ratio). The method, boiled down: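 Antagonist mode with agonist R5020 at 1 nM final and 16 hr incubation at 37C. Reporter was beta-lactamase driven by UAS in HEK293T (PR-UAS-bla), 2% charcoal-stripped serum; signal from LiveBLAzer FRET substrate, 2 hr at room temperature.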

A short description of assay [8]: qHTS assay to identify small molecule antagonists of the progesterone receptor (PR) signaling pathway - cell viability counter screen (AID 1346798; active = well fitted curve in the direction sought with a large enough effect in the repeat runs; an effect the other way counts as inactive or inconclusive; note: series mostly up to about 92 µM; nearly all actives have a fitted effect of over 50% in size). The gist of the method: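 Cytotoxicity read as CellTiter-Glo luminescence (30 min, room temperature) in the same wells as the beta-lactamase readout. HEK293T PR-UAS-bla cells in charcoal-stripped 2% FBS received compound and R5020, then 16 h at 37C, 5% CO2.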

A short description of assay [9]: qHTS assay to identify small molecule agonists of the progesterone receptor (PR) signaling pathway - cell viability counter screen (AID 1346799). Note: nearly all actives have a fitted effect of over 45% in size. The gist of the method: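 Cytotoxicity measured by CellTiter-Glo luminescence (30 min, RT) in the same wells as the PR beta-lactamase agonist read. Those HEK293T cells had 16 h compound treatment at 37 C in 2% charcoal-stripped FBS medium.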

Assay [10] in a line: qHTS assay to identify small molecule antagonists of the estrogen receptor beta (ER-beta) signaling pathway - cell viability counter screen (AID 1259382; active = well fitted curve in the direction sought with a large enough effect in the repeat runs; an effect the other way counts as inactive or inconclusive; note: series mostly up to about 92 µM; nearly all actives have a fitted effect of over 55% in size). The method, boiled down:
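Agonist-stimulated (1nM E2) ER-beta-UAS-bla HEK293T cells are incubated with library compounds for 16 hr at 37C. Cell viability is then assessed in the reporter-assay wells by adding CellTiter-Glo and reading luminescence after 30 min.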

Androgen receptor (Homo sapiens), sequence (P10275 whole entry, looked up): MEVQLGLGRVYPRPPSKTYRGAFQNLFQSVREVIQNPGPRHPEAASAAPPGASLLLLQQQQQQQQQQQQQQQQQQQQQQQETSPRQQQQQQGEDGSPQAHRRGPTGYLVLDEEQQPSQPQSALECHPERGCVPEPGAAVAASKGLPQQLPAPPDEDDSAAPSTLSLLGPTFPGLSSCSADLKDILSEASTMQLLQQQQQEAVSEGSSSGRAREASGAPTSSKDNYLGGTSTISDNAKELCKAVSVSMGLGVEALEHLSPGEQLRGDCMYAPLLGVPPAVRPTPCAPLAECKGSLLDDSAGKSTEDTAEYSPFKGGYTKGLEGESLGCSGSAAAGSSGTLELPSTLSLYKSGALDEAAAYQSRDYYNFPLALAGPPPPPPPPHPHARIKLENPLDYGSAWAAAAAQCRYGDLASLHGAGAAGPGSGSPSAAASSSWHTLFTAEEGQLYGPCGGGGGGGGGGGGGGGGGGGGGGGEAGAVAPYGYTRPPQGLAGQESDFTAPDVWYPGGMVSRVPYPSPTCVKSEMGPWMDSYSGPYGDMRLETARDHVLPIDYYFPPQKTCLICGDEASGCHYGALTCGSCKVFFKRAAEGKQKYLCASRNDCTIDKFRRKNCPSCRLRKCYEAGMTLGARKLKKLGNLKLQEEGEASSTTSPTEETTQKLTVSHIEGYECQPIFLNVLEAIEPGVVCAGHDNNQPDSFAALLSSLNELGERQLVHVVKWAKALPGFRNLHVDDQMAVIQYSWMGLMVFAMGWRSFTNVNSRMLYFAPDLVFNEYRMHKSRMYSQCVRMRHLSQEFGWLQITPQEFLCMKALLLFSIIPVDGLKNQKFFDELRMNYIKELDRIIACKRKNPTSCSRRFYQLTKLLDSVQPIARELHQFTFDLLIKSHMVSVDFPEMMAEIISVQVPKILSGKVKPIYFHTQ
Estrogen receptor (Homo sapiens), sequence (P03372 whole entry, looked up): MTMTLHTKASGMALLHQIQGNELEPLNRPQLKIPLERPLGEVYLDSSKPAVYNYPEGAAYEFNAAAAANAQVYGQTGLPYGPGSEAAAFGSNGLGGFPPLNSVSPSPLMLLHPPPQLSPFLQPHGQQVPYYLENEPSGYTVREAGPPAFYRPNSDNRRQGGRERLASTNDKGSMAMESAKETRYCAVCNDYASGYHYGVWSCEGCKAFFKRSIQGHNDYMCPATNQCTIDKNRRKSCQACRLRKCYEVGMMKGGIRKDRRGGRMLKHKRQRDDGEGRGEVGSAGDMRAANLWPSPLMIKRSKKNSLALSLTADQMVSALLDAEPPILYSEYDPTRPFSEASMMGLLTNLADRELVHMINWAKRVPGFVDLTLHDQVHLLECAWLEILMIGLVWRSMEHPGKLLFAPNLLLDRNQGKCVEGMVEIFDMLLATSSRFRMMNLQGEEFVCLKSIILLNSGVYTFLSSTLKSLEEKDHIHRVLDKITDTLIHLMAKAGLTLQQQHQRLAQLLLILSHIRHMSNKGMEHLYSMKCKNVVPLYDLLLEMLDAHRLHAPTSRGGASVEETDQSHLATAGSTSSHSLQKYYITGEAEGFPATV
Progesterone receptor (Homo sapiens), sequence (P06401 whole entry, looked up): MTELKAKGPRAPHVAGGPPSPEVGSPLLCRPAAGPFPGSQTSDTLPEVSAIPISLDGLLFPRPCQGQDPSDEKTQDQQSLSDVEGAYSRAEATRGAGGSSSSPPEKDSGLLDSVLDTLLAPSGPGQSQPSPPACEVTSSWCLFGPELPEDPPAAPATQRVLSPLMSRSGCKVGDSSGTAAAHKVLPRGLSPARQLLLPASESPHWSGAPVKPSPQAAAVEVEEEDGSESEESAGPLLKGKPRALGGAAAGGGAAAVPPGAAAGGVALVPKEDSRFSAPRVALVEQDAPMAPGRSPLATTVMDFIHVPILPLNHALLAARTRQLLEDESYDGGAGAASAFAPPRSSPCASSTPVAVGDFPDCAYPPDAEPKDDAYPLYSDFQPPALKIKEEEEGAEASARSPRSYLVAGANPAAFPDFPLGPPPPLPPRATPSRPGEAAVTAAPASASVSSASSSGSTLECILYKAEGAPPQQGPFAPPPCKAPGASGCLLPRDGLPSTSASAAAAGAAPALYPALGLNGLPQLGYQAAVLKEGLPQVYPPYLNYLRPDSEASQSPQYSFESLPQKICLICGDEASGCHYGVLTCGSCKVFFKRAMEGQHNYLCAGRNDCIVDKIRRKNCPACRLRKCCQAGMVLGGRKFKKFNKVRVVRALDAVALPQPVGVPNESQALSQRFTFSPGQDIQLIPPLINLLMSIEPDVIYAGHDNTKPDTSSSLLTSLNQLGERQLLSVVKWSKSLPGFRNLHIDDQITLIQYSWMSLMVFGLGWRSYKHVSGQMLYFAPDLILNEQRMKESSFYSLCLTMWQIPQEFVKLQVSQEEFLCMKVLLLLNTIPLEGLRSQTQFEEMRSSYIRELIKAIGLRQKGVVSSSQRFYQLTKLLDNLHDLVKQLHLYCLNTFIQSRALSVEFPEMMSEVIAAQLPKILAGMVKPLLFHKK
Thyrotropin receptor (Homo sapiens), sequence (P16473 whole entry, looked up): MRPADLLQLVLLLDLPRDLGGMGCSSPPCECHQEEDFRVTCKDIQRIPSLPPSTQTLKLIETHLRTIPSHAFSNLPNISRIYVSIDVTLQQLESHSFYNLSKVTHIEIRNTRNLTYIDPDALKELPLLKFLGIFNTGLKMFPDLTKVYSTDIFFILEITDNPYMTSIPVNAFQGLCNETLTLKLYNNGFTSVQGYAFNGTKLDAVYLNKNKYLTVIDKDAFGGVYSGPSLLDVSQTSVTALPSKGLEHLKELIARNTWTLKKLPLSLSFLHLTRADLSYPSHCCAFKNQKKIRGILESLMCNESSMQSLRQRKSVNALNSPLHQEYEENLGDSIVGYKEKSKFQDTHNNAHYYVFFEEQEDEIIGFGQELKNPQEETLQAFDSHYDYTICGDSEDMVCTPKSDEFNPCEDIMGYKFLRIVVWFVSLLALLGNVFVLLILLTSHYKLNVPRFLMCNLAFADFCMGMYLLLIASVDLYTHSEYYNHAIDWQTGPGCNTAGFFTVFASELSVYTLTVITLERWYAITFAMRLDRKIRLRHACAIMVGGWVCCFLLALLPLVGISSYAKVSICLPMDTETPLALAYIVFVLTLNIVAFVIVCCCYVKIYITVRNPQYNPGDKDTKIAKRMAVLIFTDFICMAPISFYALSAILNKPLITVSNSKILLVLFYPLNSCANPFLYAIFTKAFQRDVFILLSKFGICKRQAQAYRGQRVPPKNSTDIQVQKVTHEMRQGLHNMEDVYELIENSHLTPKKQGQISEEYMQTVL

Turning to `CN[C@@H]1[C@H](O)[C@H](NC)[C@H]2O[C@@]3(O)C(=O)C[C@@H](C)O[C@H]3O[C@@H]2[C@H]1O`, the result in assay [1], in assay [2], in [3] and in [4] was inactive. Besides, the Potency entry in assay [5], in [6], in [7], in assay [8] and in assay [9] was “inactive” each time.

For the molecule `COc1ccc(/C=N/NC(=O)c2ccncc2)cc1OC`, the outcome in assay [1], in [10], in assay [2], in assay [3] and in assay [4] was inactive. The Potency result in assay [5], in assay [6], in [7] and in assay [8] was “inactive” in each case.

For `Nc1cc(C(=O)O)ccc1Cl`, the outcome in assay [1], in assay [10], in assay [2], in [3] and in assay [4] was inactive. Further, the Potency result in [5], in assay [6], in [7] and in [9] was “inactive” in each case.

Consider `CC(=O)N1CCN(c2ccc(O)cc2)CC1`, for which the result in assay [1], in [10], in assay [2], in assay [3] and in assay [4] was inactive. The Potency result in [5], in [6], in assay [7] and in assay [8] was “inactive” throughout.

For the molecule `COC(OC)C(C)c1ccccc1` (stereo not drawn), the result in assay [1], in assay [10], in [2], in assay [3] and in assay [4] was inactive. For the same molecule, the Potency entry in assay [5], in assay [6], in [7], in [8] and in [9] was “inactive” throughout.

Take `C=CCOCC(O)CCl` (stereo not drawn): the result in assay [1] and in assay [2] was inactive. Besides, the Potency result in assay [5], in [6], in assay [7], in assay [8] and in assay [9] was “inactive” throughout.

For the molecule `Cn1c(=O)c2c(ncn2CC2OCCO2)n(C)c1=O`, the result in assay [1] and in assay [10] was inactive. The Potency entry in assay [5], in [6], in [7], in assay [8] and in [9] was “inactive” throughout.

On to `CC(C)C(=O)Nc1cccc(C(F)(F)F)c1`, for which the outcome in [1] and in assay [2] was inactive. Besides, the Potency entry in [5], in assay [6], in assay [7], in assay [8] and in assay [9] was “inactive” in each case.

Take `O=c1[nH]c(=O)c2ccccc2o1`: the outcome in assay [1], in [10], in assay [3] and in [4] was inactive. The Potency entry in assay [5], in assay [6], in [7] and in [9] was “inactive” each time.

Turning to `Nc1ccc(S(=O)(=O)Nc2ccccn2)cc1`, the outcome in assay [1], in assay [10], in assay [2], in [3] and in [4] was inactive. Also, the Potency result in assay [5], in [6], in assay [7], in [8] and in assay [9] was “inactive” throughout.

As to `COc1cc([N+](=O)[O-])ccc1N`, the result in assay [1], in assay [10], in assay [2], in assay [3] and in [4] was inactive. Moreover, the Potency in assay [5] is 38.6 µM (active). Moreover, the Potency entry in assay [6], in [8] and in [9] was “inactive” in each case.

`O=C1c2ccccc2-c2ccccc21`: the result in assay [1], in assay [10], in assay [3] and in assay [4] was inactive. For the same molecule, the Potency entry in assay [5], in [6], in [7], in [8] and in assay [9] was “inactive” each time.

Turning to `OC(CCN1CCCCC1)(c1ccccc1)c1ccccc1`, the outcome in assay [1], in assay [10] and in [2] was inactive. Besides, the Potency entry in [7], in assay [8] and in assay [9] was “inactive” throughout.

Take `COc1ccc(NS(=O)(=O)c2ccc(N)cc2)nn1`: the call in assay [10], in [2], in assay [3] and in [4] was inactive. In addition, the Potency result in assay [5], in assay [6], in [7] and in assay [8] was “inactive” throughout.

Turning to `OC[C@@H](O)[C@H](O)[C@@H](O)[C@@H](O)CO`, the molecule was classed as inactive in [10], in assay [2], in assay [3] and in assay [4]. Further, the Potency entry in [5] and in [6] was “inactive” each time.

For the molecule `CC(C)(CO)[C@@H](O)C(=O)NCCCO`, the result in assay [10], in [2], in assay [3] and in assay [4] was inactive. Further, the Potency entry in [5], in [6], in [7] and in [8] was “inactive” each time.

Take `CC1CCC(C(C)(C)S)C(=O)C1` (stereo not drawn): the outcome in assay [10], in [2], in assay [3] and in assay [4] was inactive. For the same molecule, the Potency entry in [5], in assay [6], in assay [7], in assay [8] and in assay [9] was “inactive” in each case.

With `Nc1cc(Cl)cc(S(=O)(=O)O)c1O`, the result in assay [10], in assay [2], in assay [3] and in assay [4] was inactive. The Potency entry in [5], in [6], in assay [7], in assay [8] and in assay [9] was “inactive” throughout.

As to `NCCc1ccn[nH]1`, the molecule was called inactive in [10], in assay [2], in [3] and in assay [4]. For the same molecule, the Potency entry in assay [5], in [6], in [7], in assay [8] and in [9] was “inactive” throughout.

In the case of `NS(=O)(=O)c1ccc(Cl)c(S(N)(=O)=O)c1`, the outcome in assay [10], in assay [2], in [3] and in assay [4] was inactive. Besides, the Potency entry in assay [5], in assay [6], in assay [7], in assay [8] and in assay [9] was “inactive” each time.

In the case of `CC1=CC[C@H](CC=O)C1(C)C`, the molecule was called inactive in [10], in [2], in [3] and in [4]. Besides, the Potency result in assay [5], in assay [6], in assay [7], in assay [8] and in [9] was “inactive” each time.

As to `CCN(CCC#N)c1ccccc1`, the call in assay [10], in [2], in assay [3] and in [4] was inactive. Also, the Potency entry in assay [5] and in [6] was “inactive” throughout.

In the case of `Cc1ccccc1C(=O)N1CC/C(=N\OS(=O)(=O)O)c2ccc(Cl)cc21`, the result in [10], in assay [2], in assay [3] and in [4] was inactive. For the same molecule, the Potency entry in [5], in assay [6], in assay [7], in assay [8] and in assay [9] was “inactive” throughout.

In the case of `CCCCCCCCOC(C)=O`, the molecule was called inactive in [10], in [2], in [3] and in assay [4]. Also, the Potency entry in [5], in assay [6], in assay [7] and in [8] was “inactive” in each case.

Turning to `CC(C)C(=O)c1ccccc1`, the molecule was called inactive in assay [10], in [2], in [3] and in [4]. In addition, the Potency result in assay [5], in [6], in [7], in assay [8] and in assay [9] was “inactive” throughout.
